Bioassay records as filed in PubChem.
tim23-1 inh – growth inhibitors of tim23-1 mutant yeast, primary screen, luminescence, uHTS. S. cerevisiae tim23-1 growth, BacTiter-Glo luminescence, 24 h. inhibition, % at 20 µM. 1.3% of 330,000 active. AID 463212, 2010;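 active = growth inhibition of the mutant yeast at or above 50%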;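 also: temperature-sensitive mutant grown at 25 °C; plate controls were DMSO-treated mutant yeast for no effect and medium wells lacking yeast for full effect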
tim10-1 inh – growth inhibitors of tim10-1 mutant yeast, primary screen, luminescence, uHTS. S. cerevisiae tim10-1 ts strain growth, BacTiter-Glo, 24 h. inhibition, % at 20 µM. 2.2% of 330,000 active;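 active = inhibition of at least 40%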;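 also: mutant grown at 25 °C; 0% = DMSO wells with yeast and 100% = wells holding no yeast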
Mot1-301 SUMO – yeast Mot1-301 growth rescue at high temperature, primary screen, SUMOylation pathway inhibitor project, S. cerevisiae, ATP luminescence, 38.5C; growth rescue, % at 18.8 µM; S. cerevisiae Mot1-301 growth rescue; percent above DMSO median, 100 means doubled; AID 2716, 2010; 1% of 320,000 active;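 active = every valid replicate shows activation above 250% relative to neutral control wells; inactive = the rest, any valid replicate at or below 250%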;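 also: OY570 slx delta 5 strain wells were the positive control but not used for scaling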
PfHsp90 yeast 2 – growth inhibition of PfHsp90-expressing yeast, primary screen, antimalarial PfHsp90 inhibitor project, S. cerevisiae, BacTiter-Glo luminescence, single point, set 2; BacTiter-Glo ATP, 48 h; yeast lacking PDR1 and PDR3 efflux regulators; inhibition, % at 9.4 µM; AID 504621, 2011; 0.32% of 310,000 active;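 active = every replicate shows inhibition above about 80%, whatever the replicate mean, limit read from the data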;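 also: 0% = DMSO neutral controls and 100% = 20 µM radicicol positive controls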
TIM10 inh – growth inhibitors of isogenic TIM10 control yeast, primary screen, counter-screen for tim10-1 yeast inhibitor project, luminescence, uHTS. S. cerevisiae TIM10 strain growth, BacTiter-Glo luminescence, 24 h. inhibition, % at 10 µM. 1.4% of 330,000 active. AID 463195, 2010;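 active = inhibition of 40% or more at the single tested concentration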;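 also: wild-type TIM10 isogenic control strain grown at permissive 25 °C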
TIM10 conf – growth inhibitors of wild-type TIM10 yeast, confirmation, counter-screen for tim10-1 synthetic lethality project, single concentration, luminescence, S. cerevisiae. shares compounds with TIM10 inh. S. cerevisiae tim10 strain growth, BacTiter-Glo luminescence, 24 h. inhibition, % at 10 µM. 63% of 4,600 active;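 active = inhibition of yeast growth at or above a set limit in either of two replicates at 10 µM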;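 also: this counterscreen used the strain with wild-type TIM10; 0% = yeast with DMSO and 100% = medium wells lacking yeast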
* = called active by the depositor. A selection: hits, their analogues and other compounds. The true share with any hit is near 4.4%.

For c1ccc2c(c1)c1ccccc1n1c(-c3ccc4c(c3)OCO4)nnc21 the results were tim23-1 inh 41.8, tim10-1 inh 37.4, Mot1-301 SUMO 867.4, PfHsp90 yeast 2 -27.6, TIM10 inh 67.6* and TIM10 conf 8.2.
Screening N#CC1=C(N)Oc2n[nH]c(-c3cccs3)c2C1c1cccs1 (stereo unspecified) returned tim23-1 inh 0.2, tim10-1 inh 33.8, PfHsp90 yeast 2 -8.6, TIM10 inh 45.8* and TIM10 conf 23.5.
Screening Clc1ccc(-c2csc(=Nc3cccnc3)n2CCCn2ccnc2)cc1Cl returned tim23-1 inh 20.3, tim10-1 inh 27.1, Mot1-301 SUMO -3.3, PfHsp90 yeast 2 -9.3 and TIM10 inh 31.7.
For CC1=NN(/C(=N\c2nnc(C)s2)Nc2ccc(C(C)(C)C)cc2)[C@H](c2ccc(C)cc2)S1 the results were tim23-1 inh 49.5, tim10-1 inh 34.1, Mot1-301 SUMO -5.1, PfHsp90 yeast 2 48.6, TIM10 inh 52.4* and TIM10 conf 15.5.
Screening CN(C)CCNC(=S)Nc1ccccc1Cl returned tim23-1 inh -18.1, tim10-1 inh -15.3, Mot1-301 SUMO 4.7, PfHsp90 yeast 2 26.7 and TIM10 inh -12.1.
`O=C(N=Nc1c(O)[nH]c2ccccc12)c1cccs1` gave tim23-1 inh 10.6, tim10-1 inh 23.5, Mot1-301 SUMO -15.3, PfHsp90 yeast 2 -20.4, TIM10 inh 61.9* and TIM10 conf 46.8*.
For Cc1cc(C)n(CC(=O)N2c3ccccc3Sc3ccc(C(F)(F)F)cc32)n1 the results were tim23-1 inh 40.4, tim10-1 inh 39.4, Mot1-301 SUMO -7.4, PfHsp90 yeast 2 -19.1, TIM10 inh 41.9* and TIM10 conf 26.9.
For O=S(=O)(NCc1ccc2c(c1)OCO2)c1ccc2c(c1)oc1ccccc12 the results were tim23-1 inh 39.6, tim10-1 inh 29.8, Mot1-301 SUMO -13.6, PfHsp90 yeast 2 1.4, TIM10 inh 46.1* and TIM10 conf 28.2*.
For C=CCc1c(C)nc(-c2ccccc2)nc1Nc1ccc(O)cc1 the results were tim23-1 inh 49.5, tim10-1 inh 33.0, Mot1-301 SUMO 5.0, PfHsp90 yeast 2 19.7, TIM10 inh 40.3* and TIM10 conf 31.2.
`CC(C)C(=O)Nc1ncc(Cc2ccc(Cl)cc2)s1` gave tim23-1 inh 37.9, tim10-1 inh 39.0, Mot1-301 SUMO -5.5, PfHsp90 yeast 2 -5.9, TIM10 inh 47.1* and TIM10 conf 33.9*.
`c1ccc2c(c1)nc(NCc1ccc3c(c1)OCO3)n2CCN1CCOCC1` gave tim23-1 inh 0.9, tim10-1 inh 13.3, Mot1-301 SUMO -1.4, PfHsp90 yeast 2 -6.2 and TIM10 inh -2.1.
For O=[N+]([O-])c1cccc(/C=C/c2nc3ccc([N+](=O)[O-])cc3[nH]2)c1 the results were tim23-1 inh 42.1, tim10-1 inh 20.1, Mot1-301 SUMO -0.8, PfHsp90 yeast 2 -20.1, TIM10 inh 54.3* and TIM10 conf 58.2*.
Screening CCc1ccccc1NC(=O)c1ccc([N+](=O)[O-])s1 returned tim23-1 inh 10.9, tim10-1 inh 37.4, Mot1-301 SUMO -20.3, PfHsp90 yeast 2 16.1, TIM10 inh 49.9* and TIM10 conf 43.0*.
`Cc1cc(N/N=C/c2c[nH]c3ccccc23)c2ccccc2n1` gave tim23-1 inh 39.2, tim10-1 inh 33.7, Mot1-301 SUMO 29.7, PfHsp90 yeast 2 11.3, TIM10 inh 53.5* and TIM10 conf 33.8*.
For O=C(N/N=C/c1sc(=O)n(-c2ccccc2)c1Cl)c1ccccc1 the results were tim23-1 inh 48.4, tim10-1 inh 30.9, Mot1-301 SUMO -15.5, PfHsp90 yeast 2 10.4, TIM10 inh 42.0* and TIM10 conf 21.8.
CCN(CC)S(=O)(=O)c1ccc(N/N=C/c2ccc(OC)c(OC)c2OC)nc1 was read as tim23-1 inh -1.1, tim10-1 inh 12.9, Mot1-301 SUMO 12.7, PfHsp90 yeast 2 -37.3 and TIM10 inh -3.8.
`Cc1ccnc(NC(=O)c2ccc3c(c2)C(=O)N(CCC(C)C)C3=O)c1` gave tim23-1 inh 2.7, tim10-1 inh -0.9, Mot1-301 SUMO 17.7, PfHsp90 yeast 2 15.2 and TIM10 inh 13.1.
`CN1CCC(NC(=O)NC2CCCCC2)CC1` gave tim23-1 inh 0.3, tim10-1 inh 4.7, Mot1-301 SUMO -5.7, PfHsp90 yeast 2 -8.7 and TIM10 inh 3.9.
COc1ccc2[nH]cc(S(=O)(=O)c3ccc(C(C)C)cc3)c(=O)c2c1 was read as tim23-1 inh 5.3, tim10-1 inh -5.9, Mot1-301 SUMO 707.8, PfHsp90 yeast 2 13.7 and TIM10 inh 8.6.
For COc1cccc(NC(=O)c2c(C)nn(-c3ccccc3)c2Cl)c1 the results were tim23-1 inh 30.1, tim10-1 inh -4.9, Mot1-301 SUMO 10.0, PfHsp90 yeast 2 -4.8 and TIM10 inh 7.2.
CC(=O)Oc1ccc2ccccc2c1C(NC(=O)Cc1ccccc1)c1ccc(Cl)cc1 (stereo unspecified) was read as tim23-1 inh 39.5, tim10-1 inh 23.5, Mot1-301 SUMO -26.6, PfHsp90 yeast 2 -75.5, TIM10 inh 40.2* and TIM10 conf 29.6.
Screening Cc1cc(C)c2c(N)c3ccccc3nc2n1 returned tim23-1 inh 0.6, tim10-1 inh 36.0, Mot1-301 SUMO -12.6, PfHsp90 yeast 2 -18.3, TIM10 inh 45.2* and TIM10 conf 22.0.
CC1CC(C)CN(C(=O)C(C)N2CCN(S(=O)(=O)c3ccc(C(F)(F)F)cc3)CC2)C1 (stereo unspecified) was read as PfHsp90 yeast 2 -7.5.
Screening CSc1ccccc1C(=O)Nc1cccc(C)c1 returned tim23-1 inh 36.5, tim10-1 inh 19.9, Mot1-301 SUMO 1.0, TIM10 inh 43.7* and TIM10 conf 30.0.
CCn1c(SCC(=O)N(C)c2c(N)n(Cc3ccccc3)c(=O)[nH]c2=O)nc2ccccc21 was read as tim23-1 inh -1.0, tim10-1 inh 8.1, Mot1-301 SUMO -10.7, PfHsp90 yeast 2 9.1 and TIM10 inh -4.2.
COc1ccc(C(CNC(=O)c2oc3ccccc3c2C)N2CCCC2)cc1 (stereo unspecified) was read as tim23-1 inh -10.4, tim10-1 inh -25.1, Mot1-301 SUMO 8.5, PfHsp90 yeast 2 1.2 and TIM10 inh -10.5.
For O=C(Nc1ccc(F)c(Cl)c1)c1ccc2c(=O)n3c(nc2c1)CCCCC3 the results were tim23-1 inh 41.8, tim10-1 inh 28.9, Mot1-301 SUMO 166.4, PfHsp90 yeast 2 20.0, TIM10 inh 60.1* and TIM10 conf 46.3*.
